Test results taken from the supplement of paper PMC13380429.

Tested on: Vero E6 infected with SARS-CoV-2
Assay: inhibition of SARS-CoV-2 cytopathic effect; higher = more antiviral protection, active = above 15
Conditions: 48 h

Measured: inhibition of SARS-CoV-2 cytopathic effect

CCCCC/C=C\C/C=C\CCCCCCCC(=O)NCCCC(=O)O [GABA-linoleamide]
inactive: 1 nM 0.87% | 8.33 nM 4.17% | 100 nM 1.92% | 833.33 nM -0.22% | 10000 nM -0.15%

O=C(CCCCCN1C(=O)c2cccc3cccc(c23)C1=O)NO [scriptaid]
inactive: 1 nM 4.82% | 8.33 nM 3.4% | 100 nM -3.14% | 833.33 nM -13.6% | 10000 nM -24.8%

Cc1ccc([N+](=O)[O-])cc1S(=O)(=O)N(C)C
inactive: 1 nM -1.97% | 8.33 nM -4.63% | 100 nM -0.38% | 833.33 nM -0.5% | 10000 nM -0.2%

O=[N+]([O-])c1cnc(Sc2nnc(O)n2-c2ccc3c(c2)OCCO3)s1
inactive: 1 nM 0.17% | 8.33 nM 0.75% | 100 nM 1.8% | 833.33 nM 0.05% | 10000 nM -17.7%

CC(CCc1ccccc1)NC(C)C(O)c1ccc(O)cc1 (stereo not given) [buphenine]
inactive: 1 nM 1.42% | 8.33 nM 1.45% | 100 nM -1.15% | 833.33 nM -0.63% | 10000 nM -2.78%

CCCOc1ccc(C(=O)OCCN(CC)CC)cc1N [proxymetacaine]
inactive: 1 nM 1.69% | 8.33 nM 1.71% | 100 nM 2.25% | 833.33 nM 0.25% | 10000 nM 2%

C=C[C@](C)(O)CC[C@@H]1[C@@]2(C)CCCC(C)(C)[C@@H]2CC[C@@]1(C)O [sclareol]
inactive: 1 nM 0.36% | 8.33 nM -0.46% | 100 nM -0.66% | 833.33 nM -1.37% | 10000 nM -4.46%

CC(C)(C)C(=O)NCCCC(=O)O [pivagabine]
inactive: 1 nM 0.01% | 8.33 nM -1.15% | 100 nM -1.01% | 833.33 nM 0.86% | 10000 nM -0.03%

Nc1nc2ccc(OC(F)(F)F)cc2s1 [riluzole]
inactive: 1 nM -0.39% | 8.33 nM -3.06% | 100 nM 0.81% | 833.33 nM 3.82% | 10000 nM 1.88%

COc1cc(OC)cc(C(=O)NNC(=O)Nc2cccc3ccccc23)c1
inactive: 1 nM 0.29% | 8.33 nM -2.09% | 100 nM -1.74% | 833.33 nM 2.71% | 10000 nM -1.92%

CN1C(=O)N(c2cc(Cl)cc(Cl)c2)C(=O)[C@]12CN(Cc1cc(C(=O)O)cs1)C[C@H]2c1ccc(C#N)cc1
inactive: 1 nM -1.94% | 8.33 nM 0.44% | 100 nM 1.44% | 833.33 nM 0.49% | 10000 nM -0.22%

C[N+]12CCC(CC1)C(OC(=O)C(O)(c1ccccc1)c1ccccc1)C2 (stereo not given) [clidinium]
inactive: 1 nM -2.04% | 8.33 nM 1.76% | 100 nM -0.23% | 833.33 nM 0.86% | 10000 nM -1.97%

CCCCNc1ccc(C(=O)OCCN(C)C)cc1 [tetracaine]
inactive: 1 nM 2.75% | 8.33 nM -1.31% | 100 nM -0.22% | 833.33 nM -2.39% | 10000 nM 0.71%

Cc1ccsc1/C=C/C1=NCCCN1C [morantel]
inactive: 1 nM -0.99% | 8.33 nM -3.26% | 100 nM -2.09% | 833.33 nM -5.69% | 10000 nM -0.33%

CN(C)CC[C@@](O)(c1ccccc1)c1ccccc1Cl [clofedanol]
inactive: 1 nM 1.53% | 8.33 nM 1.3% | 100 nM 1.86% | 833.33 nM 1.12% | 10000 nM 2.42%

CCCCCOC(=O)Nc1nc(=O)n([C@@H]2O[C@H](C)[C@@H](O)[C@H]2O)cc1F [capecitabine]
inactive: 1 nM -2.56% | 8.33 nM 0.42% | 100 nM -1.36% | 833.33 nM -0.59% | 10000 nM -1.14%

CC(C)Nc1cc(-c2c[nH]c(C(=O)N[C@H](CO)c3cccc(Cl)c3)c2)c(Cl)cn1
inactive: 1 nM -2.18% | 8.33 nM 0.33% | 100 nM -2.23% | 833.33 nM -5.21% | 10000 nM -6.01%

Fc1ccc(CNc2ncnc3ccc(F)cc23)cc1 [spautin-1]
inactive: 1 nM -1.85% | 8.33 nM -0.71% | 100 nM -0.05% | 833.33 nM -0.85% | 10000 nM -1.95%

CC/C=C\C/C=C\C/C=C\C/C=C\C/C=C\C/C=C\CCC(=O)OCC [doconexent-ethyl-ester]
inactive: 1 nM -1.67% | 8.33 nM 0.01% | 100 nM 0.45% | 833.33 nM 0.72% | 10000 nM 0.36%

Cc1cn([C@H]2C=C[C@@H](CO)O2)c(=O)[nH]c1=O [stavudine]
inactive: 1 nM -1.15% | 8.33 nM 2.97% | 100 nM 4% | 833.33 nM 2.52% | 10000 nM -1.21%
